Source: PubChem BioAssay
TDP1 cell CPT – growth inhibition of DT40 Tdp1-/-;hTDP1 cells with camptothecin (screen for TDP1 inhibitors). chicken DT40 Tdp1-/-;hTDP1 cells + 20 nM CPT, ATP luminescence, 48 h. Potency, µM (titrated, usually from 46.2 µM), inactives show top-dose activity change, negative = growth inhibition, usual class: inhibitors. 12% of 420,000 active; also: potency is read from the fitted curve at half-maximal effect; % is scaled to controls: 0 for no effect and ±100 for the full control effect; nearly all actives have a fitted effect of over 55% in size
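Cell growth measured by CellTiter-Glo luminescence after a minimum 48 h, 37 C compound exposure with 20 nM CPT in Tdp1-knockout DT40 cells stably expressing hTDP1, seeded 400/well; qHTS titration format.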
TDP1 inh – blocks human tyrosyl-DNA phosphodiesterase 1; Potency, µM (doses to about 130 µM), for inactives: at the highest dose activity change, negative = inhibition, actives largely listed as inhibitors; 0.28% of 350,000 active; Q9NUW8; recombinant TDP1, AlphaScreen DNA substrate cleavage; AID 485290; also: potency is read from the fitted curve at half-maximal effect; % is scaled to controls: 0 for no effect and ±100 for the full control effect; nearly all actives have a fitted effect of over 40% in size
Target sequence (Q9NUW8 whole entry, looked up): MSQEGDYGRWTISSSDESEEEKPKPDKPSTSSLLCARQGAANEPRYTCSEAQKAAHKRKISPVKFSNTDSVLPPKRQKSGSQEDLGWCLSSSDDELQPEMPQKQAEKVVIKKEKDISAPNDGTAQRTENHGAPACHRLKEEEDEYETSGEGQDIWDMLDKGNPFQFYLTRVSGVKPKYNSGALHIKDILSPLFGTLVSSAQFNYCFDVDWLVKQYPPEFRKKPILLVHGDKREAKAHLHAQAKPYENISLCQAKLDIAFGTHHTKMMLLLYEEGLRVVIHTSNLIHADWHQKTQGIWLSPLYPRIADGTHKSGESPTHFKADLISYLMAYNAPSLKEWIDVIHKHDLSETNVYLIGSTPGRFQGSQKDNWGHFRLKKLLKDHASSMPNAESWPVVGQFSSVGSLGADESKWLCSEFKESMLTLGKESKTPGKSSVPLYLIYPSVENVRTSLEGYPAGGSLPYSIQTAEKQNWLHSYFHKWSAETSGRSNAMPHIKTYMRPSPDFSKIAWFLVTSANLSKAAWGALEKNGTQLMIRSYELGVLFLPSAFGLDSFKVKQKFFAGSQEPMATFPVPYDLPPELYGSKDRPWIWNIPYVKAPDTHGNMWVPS
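Here, a 5' biotin and 3' phosphotyrosine-FITC DNA oligonucleotide reports Tdp1 activity: intact substrate bridges AlphaScreen beads, while cleavage leaves a 3' phosphate and drops signal. All incubations at room temperature.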
TGFb SMAD3 inh – blocks TGF-b signaling | HepG2 CAGA-GFP TGF-b/SMAD3 reporter, GFP fluorescence, 18 h; TGF-beta stimulated, 500 pg/mL final | Potency, µM (series often up to 46.1 µM), inactives show top-dose activity, negative = inhibition, usual class: inhibitors | 1.2% of 410,000 active | AID 588855; also: potency is read from the fitted curve at half-maximal effect; % is scaled to controls: 0 for no effect and ±100 for the full control effect; nearly all actives have a fitted effect of over 65% in size
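Inhibition of TGF-beta-driven CAGA-GFP reporter expression in HEPG2 cells is measured by cellular GFP fluorescence after 18 h stimulation with 500 pg/mL recombinant TGF-beta in 1% FBS medium at 37 degrees C.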
TDP1 cell noCPT – qHTS for Inhibitors of human tyrosyl-DNA phosphodiesterase 1 (TDP1): qHTS in cells in absence of CPT; 15% of 420,000 active; Potency, µM (doses to about 46.2 µM), for the others: at the top dose activity change, negative = growth inhibition, most hits filed as inhibitors; DT40 Tdp1-/- hTDP1 cells, no CPT, ATP luminescence, 48 h; also: potency is read from the fitted curve at half-maximal effect; % is scaled to controls: 0 for no effect and ±100 for the full control effect; nearly all actives have a fitted effect of over 55% in size
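Growth of hTDP1-complemented DT40 Tdp1-knockout cells is measured by ATP luminescence after at least 48 hr compound exposure at 37 °C, with DMSO substituting for the 20 nM CPT used in the parallel screen.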
HepG2 tox – counter-screen for TGF-b inhibitors: cytotoxicity in HepG2 cells; AID 588856; HepG2 CAGA-GFP viability, ATP luminescence, 18 h; 0.76% of 410,000 active; Potency, µM (series often up to 46.1 µM), inactives show at the top dose activity change, negative = cytotoxicity, usual class: cytotoxic; also: potency is read from the fitted curve at half-maximal effect
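CellTiter-Glo luminescence gave cytotoxicity after 18 hours at 37 degrees C. The cells were HepG2 CAGA-GFP in 1% FBS DMEM, stimulated with 500 pg/mL TGF-beta after compound addition. %Activity was normalised to no-cell wells (complete cell-killing) and DMSO (no toxicity), and curves were fitted and classified.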
IL-1B inflam inh – blocks inflammasome-driven IL-1 beta release; THP-1 LPS/ATP IL-1B secretion, AlphaLISA, 16 h; active compounds read low; activity change, % at 57.5 µM; 4.7% of 360,000 active; AID 743279; in the data active = activity change below about -50%; inconclusive = mostly about -30% to -49%; also: % is scaled to controls: 0 for no effect and ±100 for the full control effect
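THP-1 cells pretreated 1 hr with compounds (up to 57.5 uM final), then stimulated with LPS (250 ng/mL final) plus ATP (1.25 mM final); secreted IL-1B measured by AlphaLISA after 16 hr, decreased signal indicating inhibition.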
* hit, by the source's call; [ ] = remark or other dose. A selection: hits, their analogues and other compounds. The true share with any hit is near 18%. Unless noted, calls follow the shape of the dose curve; as a rule, active = well fitted curve in the direction sought with a large enough effect; inconclusive = small, poorly fitted or top-dose-only effect, or another doubt; inactive = no such curve, though single readings can be large; an effect the other way counts as inactive or inconclusive.

For CC(=O)C1=C(O)CC(C)(C)CC1=NCc1nc2ccccc2[nH]1 the results were TDP1 cell CPT inconclusive, TDP1 inh -14%, TGFb SMAD3 inh 1%, TDP1 cell noCPT 16µM*, HepG2 tox -13% and IL-1B inflam inh 47.
Screening COc1cccc(C(C)(O)c2nc(-c3cc(F)cc(F)c3)cs2)c1 (configuration not stated) returned TDP1 cell CPT inconclusive, TGFb SMAD3 inh inconclusive, TDP1 cell noCPT 23µM*, HepG2 tox -52% and IL-1B inflam inh -16.
`CCOC(=O)c1ccc(N2C(=O)c3n[nH]c(C)c3C2c2ccc(OCC)cc2)cc1` (configuration not stated) gave TDP1 cell CPT inconclusive, TDP1 inh 5%, TGFb SMAD3 inh 11µM*, TDP1 cell noCPT 10µM* and HepG2 tox -117%.
CN(C)c1ccc(/C=N\Nc2ccc([N+](=O)[O-])cc2[N+](=O)[O-])cc1Br was read as TDP1 cell CPT inconclusive, TGFb SMAD3 inh 20%, TDP1 cell noCPT inconclusive and HepG2 tox -9%.
`Cc1nc2scc(-c3ccccc3)c2c(=O)o1` gave TDP1 cell CPT -7%, TDP1 inh -3%, TGFb SMAD3 inh -5%, TDP1 cell noCPT -18%, HepG2 tox 5% and IL-1B inflam inh 25.
CCOC(=O)C1=C(CP(=O)(c2ccccc2)c2ccccc2)NC(=O)NC1c1ccc(OC)cc1 (configuration not stated) was read as TDP1 cell CPT -15%, TDP1 inh -3%, TGFb SMAD3 inh -17%, TDP1 cell noCPT -14%, HepG2 tox -17% and IL-1B inflam inh 13.
`Fc1ccc(NC(=S)NN=Cc2ccccc2Cl)cc1` gave TDP1 cell CPT 2.3µM*, TGFb SMAD3 inh 0%, TDP1 cell noCPT 3.3µM*, HepG2 tox 1% and IL-1B inflam inh -1.
Screening CC(=O)OCC1=C(C(=O)O)N2C(=O)C(NC(=O)CSc3ccncc3)[C@@H]2SC1 (some centres not stated) returned TDP1 cell CPT -2%, TDP1 inh 14µM* and TDP1 cell noCPT -6%.
`COc1ccccc1NC(=O)Cn1c(=O)n(-c2ccccc2Cl)c(=O)c2sc3ccccc3c21` gave TDP1 cell CPT inconclusive, TDP1 inh 1%, TGFb SMAD3 inh -1%, TDP1 cell noCPT 10µM* and HepG2 tox 1%.
`CS(=O)(=O)N1CCc2cc(C(=O)Nc3ccc(S(N)(=O)=O)cc3)ccc21` gave TDP1 cell CPT -14%, TDP1 inh 0%, TGFb SMAD3 inh 22%, TDP1 cell noCPT -18% and HepG2 tox -1%.
CCCCCC(=O)N1C[C@@H](n2cc(C3CC3)nn2)[C@H](O)C[C@@H]1c1ccc(C)cc1 was read as TDP1 cell CPT inconclusive, TGFb SMAD3 inh -22%, TDP1 cell noCPT 13µM*, HepG2 tox -20% and IL-1B inflam inh 4.
For COc1cc(OCc2ccc(C)cc2)ccc1CNC[C@H]1O[C@@H](n2cnc(C(N)=O)n2)[C@H](O)[C@@H]1O the results were TDP1 cell CPT 3%, TGFb SMAD3 inh 6%, TDP1 cell noCPT 0%, HepG2 tox -11% and IL-1B inflam inh 0.
Cc1cnc(CNc2ncncc2-c2ccccc2C(F)(F)F)cn1 was read as TDP1 cell CPT inconclusive, TDP1 inh 40µM* and TDP1 cell noCPT -28%.
`COc1ccccc1CCNC(=O)c1cc(-c2ccncc2)nc2ccc(Br)cc12` gave TDP1 cell CPT inconclusive, TDP1 inh -1%, TGFb SMAD3 inh 8%, TDP1 cell noCPT 21µM*, HepG2 tox 7% and IL-1B inflam inh -3.
CN(C)c1ccc(-c2ccc3ncnc(N(C)Cc4ccco4)c3c2)cc1 was read as TDP1 cell CPT 4.1µM* and TDP1 cell noCPT 2.6µM*.
`c1ccc(-c2nnc3sc(-c4ccncc4)nn23)cc1` gave TDP1 cell CPT -19%, TDP1 inh -3%, TGFb SMAD3 inh -5%, TDP1 cell noCPT -21%, HepG2 tox -4% and IL-1B inflam inh -51*.
Screening OC(CNC1CCCc2ccccc21)COc1ccc2ccccc2c1 (configuration not stated) returned TDP1 cell CPT inconclusive, TDP1 inh 6%, TGFb SMAD3 inh inconclusive, TDP1 cell noCPT 21µM*, HepG2 tox -89% and IL-1B inflam inh -11.
O=C(CCC(=O)Nc1ccccc1Cl)N/N=C1\CCCc2ccccc21 was read as TDP1 cell CPT -23%, TDP1 inh 3%, TGFb SMAD3 inh 5%, TDP1 cell noCPT -23%, HepG2 tox 3% and IL-1B inflam inh 8.
`COc1ccc(CCNC(=O)COC(=O)c2cc(OC)c(OC)cc2OC)cc1` gave TDP1 cell CPT 0%, TDP1 inh 2%, TGFb SMAD3 inh 8%, TDP1 cell noCPT inconclusive, HepG2 tox -3% and IL-1B inflam inh 25.
CC(c1ccccc1)N1CCC(CNC(=S)Nc2cccc(Cl)c2)C1 (configuration not stated) was read as TDP1 cell CPT inconclusive, TDP1 inh 5%, TGFb SMAD3 inh inconclusive, TDP1 cell noCPT inconclusive, HepG2 tox -13% and IL-1B inflam inh -80*.
For CCCCCCCCN1C(=O)[C@H](CC(=O)NCc2ccc(OC)c(OC)c2)C[C@@]2(C(=O)OC)CC(C)(C)CC=C12 the results were TDP1 cell CPT 18µM*, TDP1 cell noCPT 18µM* and IL-1B inflam inh -78*.
Screening CN(C)CCOC(=O)[C@@H](c1ccccc1)C1(O)CCCC1 returned TDP1 inh 4%.
C(=C\c1ccccc1)/CN1CCN(C(c2nnnn2C2CCCCC2)C2CC2)CC1 (configuration not stated) was read as TDP1 cell CPT inconclusive, TGFb SMAD3 inh inconclusive, TDP1 cell noCPT 16µM*, HepG2 tox 7% and IL-1B inflam inh -5.
